Compound activity (PubChem BioAssay)
Rows were chosen to be rich in hits. Some 2.2% of all compounds tested hit in one or more screens of this group.
LMP1 NFkB inh: inhibitors of Epstein-Barr LMP1-induced NF-kappaB reporter; LMP1-induced NF-kappaB luciferase reporter cells, luminescence; inhibition, % at 12.5 µM; 0.69% of 350,000 active; AID 504558; in the data active = inhibition above about 41%;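 also: 0% = neutral control wells and 100% = reference inhibitor control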
MITF TRPM1 inh: MITF TRPM1 promoter inhibition in SK-MEL-5 cells; 0.83% of 330,000 active; AID 488899; inhibition, % at 12.5 µM; SK-MEL-5 TRPM1 promoter luciferase, 24 h;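 active = mean inhibition across replicates of 60% or more, whatever share of single replicates reaches that level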
EWS-Fli block: inhibitors of EWS/Fli oncoprotein transcriptional activity; A673 NR0B1-luciferase reporter, viability-normalised; AID 651661; 0.67% of 350,000 active; inhibition, % at 12.6 µM;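 active = mean inhibition of at least 50% after viability correction, with every replicate also passing that limit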;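 also: firefly luciferase signal divided by Alamar Blue viability fluorescence both relative to DMSO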
Shn3 inh set2: reduces Shn3 3'UTR luciferase signal in osteoblasts; inhibition, % at 12.5 µM; 0.52% of 360,000 active; AID 588674; Clone20 osteoblast Shn3 3'UTR firefly luciferase, 24 h;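 active = mean inhibition of at least 75% with every replicate also reaching 75%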;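 also: 0% = median of neutral control wells and 100% = pilot-screen positive control compound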
PAX8 inh HTS: inhibitors of PAX8 transcriptional activity in RMG-I cells. RMG-I TPO-luciferase reporter, SteadyGlo, 24 h. inhibition, % at 12.6 µM. 1.2% of 360,000 active;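 active = mean replicate inhibition at least 60% with every replicate also reaching 60%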;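 also: luciferase light reporting Pax8 driven TPO promoter activity; plate controls were median of neutral control wells for no effect and mitoxantrone controls for full effect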
LGR2 antag: inhibitors of bursicon-induced Drosophila LGR2 receptor cAMP signaling; HEK293 LGR2, CRE-luciferase, bursicon-stimulated, 4 h; 0.35% of 380,000 active; inhibition, % at 9.99 µM;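 active = drop in luminescence signal, shown as inhibition above about 50% in the replicate tests, limit read from the data, passing the limit was not always enough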;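 also: agonist challenge used bursicon conditioned medium at about half maximal strength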
The depositor's hits bear a star; ? = inconclusive; · = no result shown.

SMILES	LMP1 NFkB inh	MITF TRPM1 inh	EWS-Fli block	Shn3 inh set2	PAX8 inh HTS	LGR2 antag
Cc1cc(N=Cc2c(O)ccc3ccccc23)no1	-18	26	·	15	·	·
Cc1cc(C(=O)CN2C(=O)c3ccccc3S2(=O)=O)c(C)n1-c1ccccc1	74*	81*	·	61	·	·
N#CCCN(C(=O)CCl)c1cccc(Cl)c1	45*	37	35	-15	1	·
CN(C)c1ccc2c(c1)[C@@H]1C[C@@H](CC(=O)NCc3ccc(-c4ccccc4)cc3)O[C@@H](CO)[C@@H]1O2	·	·	55*	·	16	-19
C[C@H]1CCCCO[C@@H](CN(C)Cc2ccc(C(F)(F)F)cc2)[C@@H](C)CN([C@@H](C)CO)C(=O)c2cc(NC(=O)Nc3ccc4c(c3)OCO4)ccc2O1	·	·	-14	·	80*	18
C[C@H](CO)N1C[C@H](C)[C@@H](CN(C)CC2CCCC2)Oc2ncc(C#CCc3ccccc3)cc2C1=O	·	·	-7	·	·	-2
COc1cccc(/C=C2\SC(=S)N(CCC(=O)N3CCCCC3CCO)C2=O)c1 (configuration not stated)	3	-5	4	-53	70*	8
COc1ccc(OC)c(S(=O)(=O)NCCc2ccccc2)c1	-5	-7	-10	-27	·	-9
Cc1ccc(S(=O)(=O)Nc2ccc3c(c2)C(=O)N([C@H](C)CO)C[C@H](C)[C@@H](CN(C)C(=O)C2CCCCC2)OCCCC[C@@H](C)O3)cc1	·	·	-6	·	-50	4
CCCCn1cnc2c(c(-c3ccccc3)c(-c3ccccc3)n2Cc2ccco2)c1=N	·	·	46	-15	100*	·
O=C(Nc1nc2cc3c(cc2s1)OCCO3)C1=COCCO1	81*	91*	89*	88*	94*	100*
CCCN1[C@H](C(=O)NCCOC)[C@@H](CO)[C@@H]2Cn3c(ccc(-c4cccc(C(=O)N(C)C)c4)c3=O)[C@@H]21	·	·	-2	·	-14	-12
CC1CN(S(=O)(=O)c2ccc(C(=O)Nc3nc(-c4cc5ccccc5o4)cs3)cc2)CC(C)O1 (configuration not stated)	21	9	16	87*	14	19
Cc1ccc(S(=O)(=O)Nc2ccc3c(c2)C(=O)N([C@H](C)CO)C[C@H](C)[C@H](CN(C)C(=O)c2ccccc2)OCCCC[C@H](C)O3)cc1	·	·	-6	·	96*	-16
CSc1ncc(Cl)c(C(=O)Nc2ccc(NC(C)=O)cc2)n1	-4	-14	7	-77	2	-12
COc1ccccc1C(C[N+](=O)[O-])c1c(N)n(C)c(=O)n(C)c1=O (configuration not stated)	·	·	23	22	64*	69*
CC(C)NC(=O)N(C)C[C@H]1Oc2ccc(NS(=O)(=O)c3ccc(Cl)cc3)cc2C(=O)N([C@@H](C)CO)C[C@H]1C	·	·	4	·	2	-12
COc1ccc(NC(=O)N(C)C[C@H]2Oc3ccc(NC(=O)Nc4ccc(C(F)(F)F)cc4)cc3CC(=O)N([C@@H](C)CO)C[C@@H]2C)cc1	·	·	-1	·	3	4
COc1cccc(/C=C2/Sc3ccc(C(=O)NCCN4CCCCCC4)cc3NC2=O)c1	-19	74*	·	-12	97*	-3
C[C@H](CO)N1C[C@H](C)[C@@H](CN(C)Cc2ccccc2)Oc2ncc(C3=CCCC3)cc2C1=O	·	·	8	·	·	-1
COc1ccc(NC(=O)N(C)C[C@@H]2Oc3ncc(C#CC(C)C)cc3C(=O)N([C@H](C)CO)C[C@@H]2C)cc1	·	·	2	·	·	8
COc1ccc(NC(=O)CCS(=O)(=O)c2ccc3c(c2)CCCN3C(C)=O)cc1Cl	-11	0	·	20	·	·
CC(=O)Nc1cccc(NC(=O)C(=O)Nc2ccc3c(c2)N(C(=O)C2CC2)CCC3)c1	-8	-55	-15	-39	-49	-6
COc1cccc(CNC(=O)C[C@H]2CC[C@@H](NC(=O)C3CCOCC3)[C@@H](CO)O2)c1	·	·	7	·	-3	11
COc1ccccc1C#Cc1ccc([C@@H]2[C@H](C#N)N(C(=O)C3CCC3)[C@H]2CO)cc1	·	·	-11	·	7	15
SMILES	LMP1 NFkB inh	MITF TRPM1 inh	EWS-Fli block	Shn3 inh set2	PAX8 inh HTS	LGR2 antag
O=C(CN(C1CCCCC1)S(=O)(=O)c1ccc(F)cc1)NCC1CCCO1 (configuration not stated)	-132	86*	20	97*	45	-68
COc1ccc(C(=O)C(CN2CCOCC2)c2ccccc2)cc1 (configuration not stated)	?	83*	3	89*	·	54*
COC(=O)CCC(=O)Nc1cc(Cl)cc(Cl)c1	-7	2	-3	3	70*	36
C=CCNc1nc(Cl)ncc1F	5	2	·	-27	·	1
CC1CCCN(c2ncnc3c2cnn3-c2ccc(Cl)cc2)C1 (configuration not stated)	60*	92*	86*	78	76*	97*
COCC(=O)N1CC2(C1)CN(C(=O)NC1CCCC1)[C@H](CO)c1c2c2ccc(OC)cc2n1C	·	·	-2	·	-11	5
Nc1c(Cl)cnn(-c2ccccc2)c1=O	·	·	-3	4	8	4
Cc1ccc(S(=O)(=O)N(C)C[C@H]2Oc3cc(C#Cc4ccncc4)ccc3S(=O)(=O)N([C@@H](C)CO)C[C@@H]2C)cc1	·	·	22	·	103*	-11
C[C@H](O)C#Cc1cnc2c(c1)C(=O)N([C@@H](C)CO)C[C@@H](C)[C@H](CN(C)C(=O)c1ccncc1)O2	·	·	-1	·	·	-6
CC(Cc1cccs1)NC(=O)Nc1ccc(F)cc1 (configuration not stated)	-15	-16	·	89*	·	·
C[C@@H]1CCCCO[C@H](CN(C)S(=O)(=O)c2cccs2)[C@@H](C)CN([C@H](C)CO)C(=O)c2cc(NC(=O)Nc3ccc(C(F)(F)F)cc3)ccc2O1	·	·	-11	·	11	7
CCN(CC)c1ccc(/C=N/NC(=O)c2cccc(S(=O)(=O)Nc3ccccc3OC)c2)c(O)c1	58*	72*	1	83	74*	36
CC(=O)CSc1nc2cc3c(cc2cc1C#N)OCCO3	-11	24	24	39	24	61*
Cc1c(/C(O)=C2/C(=O)C(=O)N(Cc3cccnc3)C2c2ccccn2)cnn1-c1ccccc1 (configuration not stated)	38	49	27	60	10	87*
O=C(C[C@H]1CC[C@H](NC(=O)Nc2ccccc2F)[C@H](CO)O1)NCc1ccc(Cl)cc1	·	·	0	·	-14	-6
CCCc1cc(=O)n2[nH]cc(-c3ccc(Cl)cc3)c2n1	44*	21	23	1	29	9
C[C@@H]1CN([C@H](C)CO)C(=O)c2cccc(NS(=O)(=O)c3cccs3)c2O[C@@H]1CN(C)C(=O)NC1CCCCC1	·	·	3	·	·	-11
